# Source: PubChem BioAssay AID686979 (National Center for Advancing Translational Sciences (NCATS), 2013)
# Screen size: about 420,000 compounds; about 50,000 (12%) were called active. Roughly 26% stayed inconclusive and do not appear here. For the sample, actives were picked, then their nearest neighbours and some compounds at random. A number with no mark means an inactive call. Calls come from the whole dose curve; as a rule, active = well fitted inhibition curve with a large enough effect; inconclusive = small, poorly fitted or top-dose-only effect; inactive = flat fitted curve, though single readings scatter.
# Assay: qHTS for Inhibitors of human tyrosyl-DNA phosphodiesterase 1 (TDP1): qHTS in cells in presence of CPT; note: nearly all actives have a fitted effect of over 55% in size
# Conditions: chicken DT40 Tdp1-/-;hTDP1 cells + 20 nM CPT, ATP luminescence, 48 h; series mostly up to 46.2 µM; activity change, negative = growth inhibition: at the top concentration
# Method in brief: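 Chicken DT40 Tdp1-/- cells stably complemented with human TDP1 were seeded at 400 cells/well in medium containing 20 nM camptothecin, exposed to pin-transferred compounds, and grown at 37 °C for at least 48 hr. Viability was read as ATP luminescence.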
# % is set by controls: 0 for no effect and ±100 for the full control effect; potency is the fitted concentration of half-maximal effect.
SMILES,"activity change, negative = growth inhibition",Potency
CCOc1ccccc1C(=O)Nc1ccc2c(c1)N(C)C(=O)c1ccccc1S2,–,4.61 µM (active)
Cn1c(SCC(=O)C(C)(C)C)nnc1-c1ccccn1,-0.85%,–
N=c1c2c(-c3ccccc3)c(-c3ccccc3)n(Cc3ccccc3)c2ncn1CCCO,–,10.3 µM (active)
CCOc1ccc(-c2nonc2NC(=O)c2oc3ccc(CC)cc3c2C)cc1,–,18.4 µM (active)
COc1cccc(CN(C)CC(=O)Nc2sc3c(c2C#N)CCC3)c1,0.869%,–
COCCn1cnc2c1c(=O)n(Cc1ccc(Br)cc1)c(=O)n2Cc1ccccc1,0.0958%,–
O=C(O)C1CCN(C(=O)OCc2ccccc2)CC1,2.35%,–
CCCNC(=O)CCC(=O)N1Cc2ccccc2Oc2ncccc21,-11.4%,–
Nc1c(-c2ccccc2)nnn1Cc1ccccc1,-18.3%,–
COc1ccc(NC(=O)CNc2cc(S(=O)(=O)N3CCOCC3)ccc2N2CCOCC2)c(OC)c1,-1.41%,–
O=C1NC[C@@H](CCCCN2CCN(CCc3ccc(O)cc3)C(=O)C2=O)N(CC2CCCCC2)C1=O,1.35%,–
CN(C)C(=O)c1cccn(Cc2cccc(C(F)(F)F)c2)c1=O,-13.1%,–
COc1ccc(OCCCn2c(C3CC(=O)N(c4ccc(F)cc4)C3)nc3ccccc32)cc1 (stereo not given),–,18.4 µM (active)
CC(CC(=O)N1CCN(S(=O)(=O)c2ccccc2)CC1)n1cncn1 (stereo not given),-13.1%,–
Cc1ccccc1CSc1nc(-c2ccccc2)nc2c1Cc1c(CO)cnc(C)c1O2,6.78%,–
COc1cc(NC(=O)c2noc3c2CSc2ccccc2-3)cc(OC)c1OC,–,9.2 µM (active)
COc1ccccc1NC(=O)CSc1nnc(CNC(=O)c2ccccc2F)o1,12%,–
CCOc1ccc(C(=O)Nc2c3c(nn2-c2ccccc2)CS(=O)(=O)C3)cc1,-2.2%,–
COc1cccc(N2CC(NS(=O)(=O)c3ccc(Cl)cc3)CC2=O)c1 (stereo not given),-12.5%,–
COc1cc2ccccc2cc1C(=O)Nc1ccccc1C,-16.1%,–
CC1CN(CC(=O)NC(C)c2ccccc2)CC(C)O1 (stereo not given),1.9%,–
CC(=O)N1c2ccc(S(=O)(=O)N3CCC(C(=O)NC4CCCC(C)C4C)CC3)cc2CC1C (stereo not given),-25.8%,–
CCOC(=O)COc1ccc([N+](=O)[O-])cc1,3.15%,–
C=CCn1c(CSc2nc3ccccc3s2)nnc1SCC(=O)NCc1ccco1,3.96%,–
C#CCOc1ccc(/C=C2/C(=O)NN(c3ccccc3)C2=O)cc1OC,-2.2%,–

SMILES,"activity change, negative = growth inhibition",Potency
O=C(COC(=O)CCc1ccc(S(=O)(=O)N2CCOCC2)cc1)Nc1cccc(Cl)c1,1.87%,–
C/C(=N\NC(=O)C(N)=O)c1ccc2c(c1)OCCO2,13.6%,–
CCOc1ccc(S(=O)(=O)NCCC(=O)NNC(=O)c2ccc(F)cc2)cc1,-15.8%,–
COc1ccc(NC(=O)CN(C)C(=O)Cc2coc3cc(C)c(C)cc23)cc1,-2.55%,–
C[C@@H]1NC(=O)[C@@]2(C)[C@@H](c3ccccc3)[C@H]3COc4ccccc4[C@@H]3N2C1=O,-11.5%,–
O=C(NCCO)c1cccc(-c2cccc3nccn23)c1,8.69%,–
COCCNC(=O)C(c1ccc(C)o1)N(Cc1cccs1)C(=O)c1snc(C(N)=O)c1N (stereo not given),-20.2%,–
COc1ccc([C@@H]2[C@@H]3C(=O)N(C(C)(C)C)C(=O)[C@@H]3[C@]3(Cc4ccccc4)C(=O)N(c4cccc(Br)c4)C(=O)N23)cc1,3.95%,–
COc1ccc(NC(=O)CSc2nnnn2-c2cccc(OC)c2)cc1,-2.26%,–
Cc1ccc(CN2COc3cc(C)c4c(oc(=O)c5ccccc54)c3C2)cc1,-24%,–
Cc1cccc2cc(CN(Cc3nnnn3Cc3ccccc3)C3CCCC3)c(=O)[nH]c12,–,20.6 µM (active)
CCn1nc(C)c(NC(=O)/C=C/c2ccc(OC)c(COc3ccc(Br)cc3)c2)c1C,–,16.4 µM (active)
COC(=O)Cc1c(-c2[nH]c3ccccc3c2CC(=O)OC)[nH]c2ccccc12,–,20.6 µM (active)
COc1cc(S(=O)(=O)N2CCN(C(=O)C3CC3)CC2)ccc1NC(C)=O,-6.15%,–
Cc1cc(C(=O)NCC2Cc3cccc(-c4cncnc4)c3O2)c(C)o1 (stereo not given),6.48% [at 9.04 µM],–
Cc1ccn2c(-c3csc(Nc4ccc(C(=O)O)cc4)n3)c(C)nc2c1,-25.8%,–
Cc1ccc(C(=O)Nc2ccc(OCc3cc(=O)n4c(C)csc4n3)cc2)cc1,0.415%,–
C[C@H](NC(=O)C1CCN(S(=O)(=O)c2ccccc2)CC1)C(=O)NCc1ccccc1,-11.3%,–
N=C1C(c2nc3ccccc3[nH]2)=C(O)CN1NC(=O)c1c[nH]c2ccccc12,4.83%,–
CCCn1c(C(O)c2ccc(OCC)cc2)nc2ccccc21 (stereo not given),–,20.6 µM (active)
COc1ccccc1C1C2=C(COC2=O)Nc2cc3c(cc21)OCO3 (stereo not given),-8.64%,–
CC(C)c1ccc(OCC(O)Cn2cnc3ccccc32)cc1 (stereo not given),–,18.4 µM (active)
C=CC[C@@H](CC(=O)N[C@H](CO)Cc1ccccc1)C(=O)N[C@H](C)COC(=O)[C@@H](CC=C)Cc1ccc(F)cc1,–,20.6 µM (active)
Cc1c(C(=O)O)nnn1-c1nonc1N,4.76%,–
COCCCNC(=O)c1c(NC(=O)c2cc(=O)c3cc(C)c(C)cc3o2)sc2c1CCCC2,-17.6%,–
